# From PubChem BioAssay
# Results filed as inconclusive are left out. Activity calls are given as the source filed them.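 How the source made its calls, unless noted: active means normalized viability below 100% at a tested concentration; inactive means the rest.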
# What was measured:
# [1] = growth inhibition of DIPG glioma cells, dose response, cell-based, SU-DIPG-XVII, MIPE5.0, CellTiter-Glo, qHTS (AID 1347060; cut-off not given, nearly all actives have AC50 up to about 26 µM;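 further: cells exposed to compound for 48 hours before viability readout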); details: SU-DIPG-XVII viability, CellTiter-Glo ATP luminescence
# [2] = growth inhibition of DIPG glioma cells, dose response, cell-based, SU-DIPG-XIII, MIPE4.0, CellTiter-Glo, qHTS (AID 1347061; cut-off not given, nearly all actives have AC50 up to about 37 µM;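 further: cells exposed to compound for 48 hours before readout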); details: SU-DIPG-XIII viability, CellTiter-Glo ATP luminescence
# [3] = growth inhibition of DIPG glioma cells, dose response, cell-based, JHH-DIPG-1, MIPE4.0, CellTiter-Glo, qHTS (AID 1347062; cut-off not given, nearly all actives have AC50 up to about 27 µM;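 further: cells exposed to compound for two days before readout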); details: JHH-DIPG-1 viability, CellTiter-Glo ATP luminescence
# [4] = growth inhibition of DIPG glioma cells, dose response, cell-based, SU-DIPG-IV, MIPE4.0, CellTiter-Glo, qHTS (AID 1347063; cut-off not given, nearly all actives have AC50 up to about 30 µM;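 further: compound exposure lasted 48 hours before the viability readout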); details: SU-DIPG-IV viability, CellTiter-Glo ATP luminescence
# [5] = growth inhibition of DIPG glioma cells, dose response, cell-based, SU-DIPG-XIII, MIPE5.0, CellTiter-Glo, qHTS (AID 1347064; cut-off not given, nearly all actives have AC50 up to about 23 µM;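 further: cells exposed to compound for 48 hours before the viability read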); details: SU-DIPG-XIII viability, CellTiter-Glo ATP luminescence
# [6] = viability loss in pontine glioma line – cell-based, SU-DIPG-XXV, MIPE5.0, CellTiter-Glo, qHTS, dose response (AID 1347065; cut-off not given, nearly all actives have AC50 up to about 26 µM;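 further: cells exposed to compound for 48 hours before ATP readout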); details: CellTiter-Glo ATP luminescence
# [7] = SU-DIPG-VI glioma cell viability, MIPE4.0 library, CellTiter-Glo luminescence, qHTS (AID 1347066; cut-off not given, nearly all actives have AC50 up to about 30 µM;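 further: cells exposed to compound for 48 hours before readout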); details: CellTiter-Glo ATP luminescence
# [8] = JHH-DIPG-1 glioma cell viability, MIPE5.0 library, CellTiter-Glo luminescence, qHTS (AID 1347067; cut-off not given, nearly all actives have AC50 up to about 26 µM;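 further: cells exposed to compound for 48 hours before readout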); details: JHH-DIPG-1 glioma viability, CellTiter-Glo ATP luminescence
# [9] = SU-DIPG-XXV glioma cell viability, MIPE5.0 library, qHTS (AID 1347068; cut-off not given, nearly all actives have IC50 up to about 30 µM;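 further: cells exposed to compound for 48 hours before viability readout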)
# [10] = sensitizers of A549 cells to miR-34 induction, primary screen, imaging, A549 dox-inducible miR-34, nuclei and caspase counts (AID 1347080;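 active means compounds whose cell count with miR-34 switched on is under 0.7 times the count with it off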); details: A549 miR-34 inducible, Hoechst nuclei count, 48 h
# [11] = modifiers of HSF1 nuclear foci, imaging, Selleck Cancer Library (AID 1347162; in the data active means plate-normalised HSF1 focus index below about 0.46); details: human cells, at 10 µM; SSMD: measured here: HSF1 foci SSMD mean; cell count: measured here: cell number; plate-normalised HSF1 focus index: stronger effect = lower value
# [12] = survival rescue of mitochondrial mutant cells in low glucose, primary screen, MELAS cybrids, Rieske KO mouse fibroblasts, CellTiter-Glo (AID 1508586;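 active means mean z-score across replicates of 1.96 or higher in either the MELAS or the Rieske mutant cell line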;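 further: z relative to plate mean and SD of compound and empty wells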)
# [13] = ovarian cancer cell viability with rucaparib, profiling panel, oncology-focused library, rucaparib conditional (AID 1508598); details: patient-derived ovarian cancer cells, CellTiter-Glo viability, 144 h, stronger effect = lower value
# [14] = LFS_MB_P medulloblastoma growth inhibition, cell-based, chromothripsis tumors, cisplatin or BGB combos (AID 1671449; in the data active means inhibition above about 80%;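 further: cells exposed for 96 hours; 0% = vehicle DMSO and 100% = killing by high DMSO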); details: LFS_MB_P medulloblastoma cells
# [15] = HDN33 neuroblastoma growth inhibition, cell-based, chromothripsis tumors, cisplatin or BGB combos (AID 1671450; in the data active means inhibition above about 80%;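 further: cells exposed to compound for four days; 0% = vehicle DMSO and 100% = cell killing by high DMSO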); details: HDN33 neuroblastoma cells, stronger effect = higher value
# [16] = ICB984 medulloblastoma cell growth inhibition, synergistic combos for chromothripsis tumors, cisplatin or BGB combos (AID 1671451; call rule not given here;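 further: cells exposed for 96 hours before readout; 0% = vehicle DMSO and 100% = killing by high DMSO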); details: ICB984 medulloblastoma cells, drug combinations, stronger effect = higher value
# [17] = HTB85 osteosarcoma cell growth inhibition, synergistic combos for chromothripsis tumors, BGB or cisplatin IC20 combos (AID 1671453; in the data active means inhibition above about 80%;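 further: cells exposed for 96 hours before readout; 0% = vehicle DMSO and 100% = high DMSO killing control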); details: HTB85 osteosarcoma cells, drug combinations, stronger effect = higher value
# [18] = MDA-MB-436 breast carcinoma cell growth inhibition, synergistic combos for chromothripsis tumors, BGB or cisplatin combos (AID 1671458; call rule not given here;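 further: cells exposed for 96 hours; 0% = vehicle DMSO and 100% = killing by high DMSO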); details: MDA-MB-436 breast carcinoma growth inhibition, drug combinations, stronger effect = higher value
# [19] = growth inhibition of BT084 medulloblastoma cells, cell-based, ICGC_MB145, cisplatin and BGB IC40 combos (AID 1671461; in the data active means inhibition above about 80%;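 further: cells exposed to drugs for 96 hours; 0% = vehicle DMSO and 100% = high DMSO full killing control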); details: drug combinations, stronger effect = higher value
# [20] = growth inhibition of RCMB18 medulloblastoma cells, cell-based, cisplatin and BGB IC40 combos (AID 1671462; in the data active means inhibition above about 80%;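 further: cells exposed to compound for four days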); details: stronger effect = higher value
compound,measurement,setting,value
O=c1cc(N2CCOCC2)oc2c(-c3cccc4c3sc3ccccc34)cccc12,AC50,[1],13.2 µM (active)
same,outcome,[2],inactive
same,AC50,[3],23.5 µM (active)
same,AC50,[4],14.8 µM (active)
same,AC50,[5],16.6 µM (active)
same,AC50,[6],14.8 µM (active)
same,AC50,[7],18.7 µM (active)
same,AC50,[8],16.6 µM (active)
same,IC50,[9],29.5 µM (active)
same,fold change,"[10]; stronger effect = lower value, cell number ratio, induced over uninduced",0.901 (inactive)
same,fold change,[10]; measured here: relative caspase fold change +Dox/-Dox,0.761
same,cell count,"[10]; measured here: total cells with miR-34 induction, stronger effect = lower value",6010
same,cell count,[10]; measured here: total cells without miR-34 induction,6670
same,SSMD,[11],-0.228
same,cell count,[11],7060
same,plate-normalised HSF1 focus index,[11],0.984 (inactive)
same,z-score,"[12]; MELAS cybrid survival, CellTiter-Glo 48 h, stronger effect = higher value",-0.264 (inactive)
same,z-score,"[12]; Rieske KO mouse fibroblast survival, CellTiter-Glo 72 h",1.08
same,viability,"[13]; at 0.000305 µM, OCI-C5x cells, with rucaparib 10 µM, 100% = cells with rucaparib alone",98.4% (active)
same,viability,"[13]; at 0.000305 µM, OCI-C5x cells, without rucaparib",106% (inactive)
same,viability,"[13]; at 0.000305 µM, OCI-P5x cells, with rucaparib 20 µM, 100% = cells with rucaparib alone",104% (inactive)
same,viability,"[13]; at 0.000305 µM, OCI-P5x cells, without rucaparib",99.9% (active)
same,viability,"[13]; at 0.00122 µM, OCI-C5x cells, with rucaparib 10 µM, 100% = cells with rucaparib alone",100% (inactive)
same,viability,"[13]; at 0.00122 µM, OCI-C5x cells, without rucaparib",104% (inactive)
same,viability,"[13]; at 0.00122 µM, OCI-P5x cells, with rucaparib 20 µM, 100% = cells with rucaparib alone",103% (inactive)
same,viability,"[13]; at 0.00122 µM, OCI-P5x cells, without rucaparib",102% (inactive)
same,viability,"[13]; at 0.00488 µM, OCI-C5x cells, with rucaparib 10 µM, 100% = cells with rucaparib alone",101% (inactive)
same,viability,"[13]; at 0.00488 µM, OCI-C5x cells, without rucaparib",103% (inactive)
same,viability,"[13]; at 0.00488 µM, OCI-P5x cells, with rucaparib 20 µM, 100% = cells with rucaparib alone",107% (inactive)
same,viability,"[13]; at 0.00488 µM, OCI-P5x cells, without rucaparib",99% (active)
same,viability,"[13]; at 0.0195 µM, OCI-C5x cells, with rucaparib 10 µM, 100% = cells with rucaparib alone",98.9% (active)
same,viability,"[13]; at 0.0195 µM, OCI-C5x cells, without rucaparib",103% (inactive)
same,viability,"[13]; at 0.0195 µM, OCI-P5x cells, with rucaparib 20 µM, 100% = cells with rucaparib alone",107% (inactive)
same,viability,"[13]; at 0.0195 µM, OCI-P5x cells, without rucaparib",92.1% (active)
same,viability,"[13]; at 0.0781 µM, OCI-C5x cells, with rucaparib 10 µM, 100% = cells with rucaparib alone",108% (inactive)
same,viability,"[13]; at 0.0781 µM, OCI-C5x cells, without rucaparib",98% (active)
same,viability,"[13]; at 0.0781 µM, OCI-P5x cells, with rucaparib 20 µM, 100% = cells with rucaparib alone",98.6% (active)
same,viability,"[13]; at 0.0781 µM, OCI-P5x cells, without rucaparib",90.1% (active)
same,viability,"[13]; at 0.313 µM, OCI-C5x cells, with rucaparib 10 µM, 100% = cells with rucaparib alone",97% (active)
same,viability,"[13]; at 0.313 µM, OCI-C5x cells, without rucaparib",99% (active)
same,viability,"[13]; at 0.313 µM, OCI-P5x cells, with rucaparib 20 µM, 100% = cells with rucaparib alone",99.1% (active)
same,viability,"[13]; at 0.313 µM, OCI-P5x cells, without rucaparib",91.6% (active)
same,viability,"[13]; at 1.25 µM, OCI-C5x cells, with rucaparib 10 µM, 100% = cells with rucaparib alone",101% (inactive)
same,viability,"[13]; at 1.25 µM, OCI-C5x cells, without rucaparib",108% (inactive)
same,viability,"[13]; at 1.25 µM, OCI-P5x cells, with rucaparib 20 µM, 100% = cells with rucaparib alone",95.4% (active)
same,viability,"[13]; at 1.25 µM, OCI-P5x cells, without rucaparib",85.4% (active)
same,viability,"[13]; at 5 µM, OCI-C5x cells, with rucaparib 10 µM, 100% = cells with rucaparib alone",66.1% (active)
same,viability,"[13]; at 5 µM, OCI-C5x cells, without rucaparib",89.5% (active)
same,viability,"[13]; at 5 µM, OCI-P5x cells, with rucaparib 20 µM, 100% = cells with rucaparib alone",49.8% (active)
same,viability,"[13]; at 5 µM, OCI-P5x cells, without rucaparib",78.7% (active)
same,inhibition,"[14]; at 0.5 µM, stronger effect = higher value",-9.52% (inactive)
same,inhibition,"[14]; measured here: combination with BGB IC20, at 0.005 µM",-35.2%
same,inhibition,"[14]; measured here: combination with BGB IC40, at 0.005 µM",-73.8%
same,inhibition,"[14]; measured here: combination with BGB IC40, at 0.05 µM",-46%
same,inhibition,"[14]; measured here: combination with cisplatin, at 0.5 µM, stronger effect = higher value",-30%
same,inhibition,"[14]; measured here: combination with cisplatin, at 5 µM, stronger effect = higher value",-29.6%
same,inhibition,"[15]; BGB combo, at 5 µM",-83.5%
same,inhibition,[15]; at 0.5 µM,-25.6% (inactive)
same,inhibition,"[15]; cisplatin combo, at 5 µM",-52%
same,inhibition,"[15]; measured here: with BGB IC20 combination, at 0.5 µM",-33.3%
same,inhibition,"[15]; measured here: with cisplatin IC20 combination, at 0.5 µM",-8.96%
same,inhibition,"[15]; single agent, at 5 µM",-28.3%
same,inhibition,"[16]; BGB IC20 combo, at 0.005 µM",-21.3%
same,inhibition,"[16]; BGB IC40 combo, at 0.005 µM",-19.1%
same,inhibition,"[16]; BGB IC40 combo, at 0.05 µM",-12.3%
same,inhibition,[16]; at 0.5 µM,-40.4% (inactive)
same,inhibition,"[16]; cisplatin combo, at 0.05 µM",-18%
same,inhibition,"[16]; cisplatin combo, at 0.5 µM",-48.2%
same,inhibition,"[16]; cisplatin combo, at 5 µM",-17.2%
same,inhibition,"[16]; measured here: 5 uM single agent, at 5 µM",-2.07%
same,inhibition,[17]; at 0.5 µM,-12.3% (inactive)
same,inhibition,"[17]; measured here: with BGB IC20, at 0.5 µM",1.92%
same,inhibition,"[17]; measured here: with BGB IC20, at 5 µM",-7.86%
same,inhibition,"[17]; measured here: with cisplatin IC20, at 0.5 µM",-21.1%
same,inhibition,"[17]; measured here: with cisplatin IC20, at 5 µM",-6.63%
same,inhibition,"[17]; single agent, at 5 µM",12.4%
same,inhibition,[18]; at 0.5 µM,-3.85% (inactive)
same,inhibition,"[18]; measured here: BGB combination, at 0.5 µM",6.02%
same,inhibition,"[18]; measured here: BGB combination, at 5 µM",9.28%
same,inhibition,"[18]; measured here: cisplatin combination, at 0.5 µM",-13%
same,inhibition,"[18]; measured here: cisplatin combination, at 5 µM",5.38%
same,inhibition,[19]; at 0.5 µM,-28.7% (inactive)
same,inhibition,"[19]; cisplatin combination, at 0.5 µM",-22.9%
same,inhibition,"[19]; cisplatin combination, at 5 µM",-216%
same,inhibition,"[19]; measured here: BGB IC40 combination 0.05 uM, at 0.05 µM",-22.7%
same,inhibition,"[19]; single agent, at 5 µM",-20.5%
same,inhibition,[20]; at 0.5 µM,-29.6% (inactive)
same,inhibition,"[20]; cisplatin combo, at 5 µM",-34.8%
same,inhibition,"[20]; measured here: BGB IC40 combination, at 0.05 µM",-8.83%
same,inhibition,"[20]; measured here: combination with cisplatin, at 0.5 µM",-51.5%
same,inhibition,"[20]; single agent, at 5 µM",0.048%
